# Experimental data: the supplement of paper PMC9794691
# Key:
# H1975 [1] = assay: area under confluence curve of osimertinib + compound combination regimen (DTP regrowth); compare to osimertinib-only DTP control AUC of the same experiment (AUC (confluence x time, arbitrary)); conditions: test compound dose 300 nM, DMSO control AUC in same experiment: 14522
# Outline: (§1)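 The area under the IncuCyte confluence–time curve, calculated in Prism and taken as the median of triplicates where available, is the value reported. It was measured in EGFR-mutant NSCLC lines that received the EGFR inhibitor either alone, followed by a test compound, or together with a fixed-dose test compound until the persister stage (10–21 days) and then drug-free medium. Medium was refreshed every 3–4 days until the inhibitor-only wells were confluent again.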
# HCC2279 [2] = assay: as above; conditions: test compound dose 300 nM, DMSO control AUC in same experiment: 27284
# Outline: as §1
# HCC2935 [3] = assay: as above; conditions: test compound dose 300 nM, DMSO control AUC in same experiment: 11459
# Outline: as §1
# HCC4006 [4] = assay: as above; conditions: test compound dose 30 nM, DMSO control AUC in same experiment: 10921
# Outline: as §1
# HCC827 [5] = assay: as above; conditions: test compound dose 300 nM, DMSO control AUC in same experiment: 48895
# Outline: as §1
# II-18 [6] = assay: as above; conditions: test compound dose 30 nM, DMSO control AUC in same experiment: 18996
# Outline: as §1
# H1975 [7] = assay: area under confluence curve of compound monotherapy; compare to DMSO control AUC of the same experiment (AUC (confluence x time, arbitrary))
# Outline: (§2)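 EGFR-mutant adenocarcinoma lines (RPMI 1640, 10% FBS, 37 °C, 5% CO2) were seeded at 20,000–30,000 cells/well in 48-well plates and next day given test compound alone at one dose (highest with <50% parental inhibition, or 1 uM), refreshed after PBS washes every 3–4 days, then drug-free from DTP stage (10–21 days). IncuCyte confluence was tracked until EGFR-inhibitor-only wells regrew. Area under the confluence curve came from Prism (median of triplicates where run), beside same-experiment vehicle AUC.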
# HCC2279 [8] = assay: as above
# Outline: as §2
# HCC2935 [9] = assay: as above
# Outline: as §2
# HCC4006 [10] = assay: as above
# Outline: as §2
# HCC827 [11] = assay: as above
# Outline: as §2
# II-18 [12] = assay: as above
# Outline: as §2
# [13] = 300 nM, DMSO control AUC in same experiment: 11459
compound,measurement,setting,value
COc1nnc2ccc(N3CCC(c4ccc(OCCN5CCN(C)C(=O)[C@H]5C)cc4)CC3)nn12 + C=CC(=O)Nc1cc(Nc2nccc(-c3cn(C)c4ccccc34)n2)c(OC)cc1N(C)CCN(C)C [osimertinib],area under confluence curve,"H1975 [1]; dosing schedule: sequential, osimertinib-only DTP control AUC in same experiment: 12533",3520
same,area under confluence curve,"H1975 [1]; dosing schedule: upfront, osimertinib-only DTP control AUC in same experiment: 18969",15900
same,area under confluence curve,"HCC2279 [2]; dosing schedule: sequential, osimertinib-only DTP control AUC in same experiment: 5698",2470
same,area under confluence curve,"HCC2279 [2]; dosing schedule: upfront, osimertinib-only DTP control AUC in same experiment: 30623",13900
same,area under confluence curve,"HCC2935 [3]; dosing schedule: sequential, osimertinib-only DTP control AUC in same experiment: 9121",2580
same,area under confluence curve,"HCC2935 [3]; dosing schedule: upfront, osimertinib-only DTP control AUC in same experiment: 12748",4310
same,area under confluence curve,"HCC4006 [4]; dosing schedule: sequential, osimertinib-only DTP control AUC in same experiment: 14882",6680
same,area under confluence curve,"HCC4006 [4]; dosing schedule: upfront, osimertinib-only DTP control AUC in same experiment: 18913",5730
same,area under confluence curve,"HCC827 [5]; dosing schedule: sequential, osimertinib-only DTP control AUC in same experiment: 18675",4180
same,area under confluence curve,"HCC827 [5]; dosing schedule: upfront, osimertinib-only DTP control AUC in same experiment: 25542",12300
same,area under confluence curve,"II-18 [6]; dosing schedule: sequential, osimertinib-only DTP control AUC in same experiment: 16416",4370
same,area under confluence curve,"II-18 [6]; dosing schedule: upfront, osimertinib-only DTP control AUC in same experiment: 18996",14400
NC1(C(=O)N[C@@H](CCO)c2ccc(Cl)cc2)CCN(c2nc[nH]c3nccc2-3)CC1 [Capivasertib],area under confluence curve,"H1975 [7]; 300 nM, DMSO control AUC in same experiment: 26010",22500
same,area under confluence curve,"HCC2279 [8]; 300 nM, DMSO control AUC in same experiment: 29252",28500
same,area under confluence curve,HCC2935 [9]; [13],6510
same,area under confluence curve,"HCC4006 [10]; 300 nM, DMSO control AUC in same experiment: 16794",16700
same,area under confluence curve,"HCC827 [11]; 300 nM, DMSO control AUC in same experiment: 27404",28500
same,area under confluence curve,"II-18 [12]; 300 nM, DMSO control AUC in same experiment: 13556",11600
Cc1nc(N2CCC3(CC2)CO[C@@H](C)[C@H]3N)c(CO)nc1-c1cccc(Cl)c1Cl,area under confluence curve,"H1975 [7]; 1000 nM, DMSO control AUC in same experiment: 15857",17200
same,area under confluence curve,"HCC2279 [8]; 1000 nM, DMSO control AUC in same experiment: 14404",12100
same,area under confluence curve,"HCC2935 [9]; 1000 nM, DMSO control AUC in same experiment: 19215",19100
same,area under confluence curve,"HCC4006 [10]; 1000 nM, DMSO control AUC in same experiment: 18415",19200
same,area under confluence curve,"HCC827 [11]; 1000 nM, DMSO control AUC in same experiment: 21320",14900
same,area under confluence curve,"II-18 [12]; 1000 nM, DMSO control AUC in same experiment: 11834",3600
COC(=O)c1ccc([C@H]2c3[nH]c4ccccc4c3C[C@H](C(=O)OC)N2C(=O)CCl)cc1,area under confluence curve,"H1975 [7]; 100 nM, DMSO control AUC in same experiment: 26010",25200
same,area under confluence curve,"HCC2279 [8]; 100 nM, DMSO control AUC in same experiment: 9426",9000
same,area under confluence curve,"HCC2935 [9]; 100 nM, DMSO control AUC in same experiment: 11459",11700
same,area under confluence curve,"HCC4006 [10]; 100 nM, DMSO control AUC in same experiment: 16638",16200
same,area under confluence curve,"HCC827 [11]; 100 nM, DMSO control AUC in same experiment: 35394",29100
same,area under confluence curve,"II-18 [12]; 100 nM, DMSO control AUC in same experiment: 13556",7620
COc1nnc2ccc(N3CCC(c4ccc(OCCN5CCN(C)C(=O)[C@H]5C)cc4)CC3)nn12,area under confluence curve,"H1975 [7]; 300 nM, DMSO control AUC in same experiment: 14522",6020
same,area under confluence curve,"HCC2279 [8]; 300 nM, DMSO control AUC in same experiment: 27284",21500
same,area under confluence curve,HCC2935 [9]; [13],13000
same,area under confluence curve,"HCC4006 [10]; 30 nM, DMSO control AUC in same experiment: 10921",6660
same,area under confluence curve,"HCC827 [11]; 300 nM, DMSO control AUC in same experiment: 48895",42000
same,area under confluence curve,"II-18 [12]; 30 nM, DMSO control AUC in same experiment: 18996",14400
C[C@@]1(C(=O)Nc2ccc(F)nc2)CCCN1c1nc(Nc2cc(C3CC3)n[nH]2)c2cccn2n1,area under confluence curve,"H1975 [7]; 100 nM, DMSO control AUC in same experiment: 16540",17600
same,area under confluence curve,"HCC2279 [8]; 100 nM, DMSO control AUC in same experiment: 14404",15900
same,area under confluence curve,"HCC2935 [9]; 100 nM, DMSO control AUC in same experiment: 19215",20700
same,area under confluence curve,"HCC4006 [10]; 100 nM, DMSO control AUC in same experiment: 18415",20100
same,area under confluence curve,"HCC827 [11]; 100 nM, DMSO control AUC in same experiment: 21320",21300
same,area under confluence curve,"II-18 [12]; 100 nM, DMSO control AUC in same experiment: 11834",9980
CCn1nc(C2CCN(C(=O)CCO)CC2)nc1-c1cnc(N)c(-c2nnc(C(C)(C)C)o2)n1,area under confluence curve,"H1975 [7]; 1000 nM, DMSO control AUC in same experiment: 20657",18200
same,area under confluence curve,"HCC2279 [8]; 1000 nM, DMSO control AUC in same experiment: 9426",11400
same,area under confluence curve,"HCC2935 [9]; 1000 nM, DMSO control AUC in same experiment: 13875",11700
same,area under confluence curve,"HCC4006 [10]; 1000 nM, DMSO control AUC in same experiment: 16638",17000
same,area under confluence curve,"HCC827 [11]; 1000 nM, DMSO control AUC in same experiment: 27404",27500
same,area under confluence curve,"II-18 [12]; 1000 nM, DMSO control AUC in same experiment: 18482",14200
